Reference: ChEMBL document CHEMBL4513216, “Probing the Open Global Health Chemical Diversity Library for Multistage-Active Starting Points for Next-Generation Antimalarials” (ACS Infect Dis, 2020)
Screen size: about 68,000 compounds; about 2,700 (4%) showed an effect of 50% or more. The entries come from a sample that favours strong results as a whole.

Each compound was assayed on Plasmodium berghei (assay: Screen against P. berghei liver stage (PbLuc), transformed with Luciferase, at 2uM). Conditions: tested at 2 uM.
Assay type: functional, HepG2

Compared with `CC(C)c1ccc(-n2cc(O)c(C(=O)N3CCC(C(N)=O)CC3)n2)cc1`, `CNC(=O)CC1CCN(C(=O)NCc2coc3ccccc23)CC1` is higher in INHIBITION: -40.06% for the first, 53.81% for the second.

Compared with `Cc1nc(COC[C@]23COC[C@H]2CN(Cc2ccoc2)C3)cs1`, `Cn1cc(CN2CCO[C@H]3CN(Cc4ccsc4)C[C@H]32)cn1` is lower in INHIBITION: 18.57% for the first, 1.88% for the second.

Compared with `COc1ccc(C(C(=O)O)N2CCC(Cn3cccn3)CC2)cc1F` (configuration not stated), `COc1cccc(COCC(=O)N2CCCC(c3ccn[nH]3)C2)c1` (configuration not stated) is lower in INHIBITION: 15.46% for the first, 14.97% for the second.

Going from `Cc1ccnc(NC(=O)c2c(C)oc(C)c2C)c1` to `COc1ccc(CNC(=O)CCn2cc(C)cn2)cc1C`, the INHIBITION rises from -18.78% to -14.47%.

First: CCC1(C)Cc2ccccc2-c2nc(NCCCO)nc(O)c21 (configuration not stated)
Second: Cc1ncc(-c2ccnc(NCCO)n2)c(C2CCCCC2)n1
The INHIBITION of the first is higher: 44.7% for the first, -38.58% for the second.

Going from `CCOc1ccc2[nH]c3c(N(C)CC4OCCO4)ncnc3c2c1` to `CCOc1ncnc2c1CCN(C(=O)c1ccncc1F)CC2`, the INHIBITION falls from 38.64% to 28.85%.

First: Cc1ccc(S(=O)(=O)NC(=O)CCC(F)(F)F)cc1N(C)C
Second: O=C(NS(=O)(=O)c1ccccc1C(F)(F)F)c1cccc2c1OCCO2
The INHIBITION of the first is lower: 3.39% for the first, 37.69% for the second.

Compared with `CN(C)c1nc(NCCc2cnccn2)ncc1F`, `N#Cc1ncn(CCC(=O)Nc2ccc(F)c(F)c2)n1` is higher in INHIBITION: 44.19% for the first, 57.92% for the second.

Compared with `CN1CCN(C)C2(CCN(Cc3ccc(C4CCCCO4)o3)CC2)C1` (configuration not stated), `CN1CCC2(CC1)CN(Cc1ccc(C3CCCCO3)o1)CCCN2C` (configuration not stated) is lower in INHIBITION: -6.27% for the first, -83.94% for the second.

Compared with `OCC1(O)CCN(Cc2ccc(C3CCCCO3)o2)CC1` (configuration not stated), `Cc1cnc(C)c(N2CCN(CC3CCCO3)CC2)n1` (configuration not stated) is lower in INHIBITION: 61.27% for the first, -18.84% for the second.

Going from `CC(=O)N1CCN(C(=O)CN2CCc3c(ncn3C3CC3)C2)CC1` to `O=C(Cc1c(F)cccc1F)N1CCN(CC(=O)N2CCCC2)CC1`, the INHIBITION rises from 37.52% to 57.95%.

First: Cc1ccsc1CN(CCN(C)C)C(=O)C1=NNC(=O)CC1
Second: CN(C)C(=O)c1nc(CN2C(=O)OC[C@@H]2c2ccccc2)no1
The INHIBITION of the first is lower: -1.87% for the first, 18.19% for the second.

Going from `Cc1cccc(NC(=O)C2CCCN2C(=O)c2ccco2)c1C` (configuration not stated) to `COCc1ccccc1NC(=O)[C@@H]1CCCN1C(=O)c1ccco1`, the INHIBITION falls from 58.53% to 1.86%.

First: COC(=O)c1sccc1NC(=O)C1CCCN1C(=O)c1ccco1 (configuration not stated)
Second: O=C(Cc1cccs1)N1CCCC(CNS(=O)(=O)Cc2ccccc2)C1 (configuration not stated)
The INHIBITION of the first is higher: -16.52% for the first, -40.36% for the second.

Going from `NC(=O)CN1CCCN(C(=O)Cc2ccc(F)cc2)CC1` to `Cn1cccc1C(=O)N1CCCN(CCCc2ccccc2)CC1`, the INHIBITION falls from 33.12% to -25.8%.

Going from `O=C(CN1CCN(c2ncnc3cccc(F)c23)CC1)N1CCCC1` to `O=C(CN1CCCC1)N1CCCC(CNS(=O)(=O)Cc2ccccc2)C1` (configuration not stated), the INHIBITION rises from -11.35% to -4.77%.

Going from `CCc1n[nH]c(C2CN(C(=O)c3cscn3)CCO2)n1` (configuration not stated) to `Cc1cc(OCC(=O)N2CCCC(c3ccn[nH]3)C2)no1` (configuration not stated), the INHIBITION rises from -34.61% to 24.31%.

Going from `Cc1csc(N2CCCN(c3cc(C)nc(C)c3C#N)CC2)n1` to `Cc1cc(N2CCCC2)c(C#N)c(C)n1`, the INHIBITION falls from -20.21% to -27.68%.

First: Cc1cc(N2CCCCC2)c(C#N)c(C)n1
Second: Cc1noc(C)c1CN1CC2(CCCCN2C)CC1=O (configuration not stated)
The INHIBITION of the first is higher: 54.44% for the first, 21.57% for the second.

Going from `CCc1nc(C)c(-c2nccn2CC2CCCCO2)[nH]1` (configuration not stated) to `CCc1nc(C)c(-c2nccn2CC2CCN(C3CCCC3)CC2)[nH]1`, the INHIBITION rises from 54.75% to 56.81%.

Compared with `CC(=O)Nc1ccc2nc(-c3nccn3C[C@@H]3CCCO3)ccc2c1`, `Cc1cc(NC(=O)c2ccc(CN3CC[C@H](O)C3)cc2)ccc1F` is higher in INHIBITION: 25.13% for the first, 82.91% for the second.

Compared with `Cc1nccn1CCC1CCN(C2CCC3(CCNCC3)CC2)CC1`, `CC1CN(Cc2noc(C3CC3)n2)CCN1Cc1nccn1C` (configuration not stated) is lower in INHIBITION: 34.52% for the first, 14.82% for the second.

Compared with `CCc1nc(C)c(-c2nccn2CC2CC(=O)N(CC)C2)[nH]1` (configuration not stated), `CCc1noc(C)c1C(=O)N1CCCCC1Cn1cc(C)cn1` (configuration not stated) is lower in INHIBITION: -5.65% for the first, -11.2% for the second.

Compared with `O=C(c1ccoc1)N1C[C@H]2CC[C@@]3(N=C(c4ccccc4)NC3=O)[C@H]2C1`, `Cc1cc(C(=O)N2CCC3(CC(=O)NC3=O)C2)c(-c2ccccc2)o1` (configuration not stated) is higher in INHIBITION: -1.45% for the first, 15.87% for the second.

Going from `Cc1nn(C)c2c(=O)n(C)c(NCC3CCCO3)nc12` (configuration not stated) to `Cc1nc(C)n(CC2CCCCN2CC(=O)Nc2nnc(C)s2)n1` (configuration not stated), the INHIBITION falls from 37.45% to 19.97%.

Going from `CC(C)=CCC/C(C)=C/CN1CCN(C)C2(CCNC(=O)CC2)C1` (configuration not stated) to `CC/C(C)=C/CCN1CCN(C)C2(CCNC(=O)CC2)C1` (configuration not stated), the INHIBITION falls from 43.94% to 20.2%.

First: CC(C)=CCCN1CCN(C)C2(CCC(=O)N(C)CC2)C1 (configuration not stated)
Second: CN1C(=O)CCC12CCCN(C(=O)c1ccncc1F)C2 (configuration not stated)
The INHIBITION of the first is higher: 77.56% for the first, -39.56% for the second.

First: Cc1noc(C)c1CN1CCc2ncnc(-c3ccccc3)c2CC1
Second: Cc1noc(C)c1CN1CC2(CCCCN2c2cncnc2)CC1=O (configuration not stated)
The INHIBITION of the first is lower: -20.87% for the first, 50.32% for the second.

Going from `CCCC(=O)NC1CCCN(Cc2cccs2)C1` (configuration not stated) to `CC(C)(C)OC(=O)NC1CCCN(Cc2cccs2)C1` (configuration not stated), the INHIBITION falls from 53.65% to 1.08%.

First: O=S(=O)(Cc1ccccc1)NCC1CCCN(Cc2cccs2)C1 (configuration not stated)
Second: Cc1ncsc1CCC(=O)NC1CCN(Cc2cccs2)CC1
The INHIBITION of the first is higher: 64.35% for the first, 26.93% for the second.

First: Fc1ccc(CC2CCN(Cc3cscn3)CC2)cc1
Second: Cc1cncc(NC(=O)c2ccc(CN3CC[C@H](O)C3)cc2)c1
The INHIBITION of the first is lower: -23.58% for the first, 42.48% for the second.

First: COc1cc(NC(=O)c2ccc(CN3CC[C@H](O)C3)cc2)cc(OC)c1
Second: COc1ccc(C(C)NCCc2ccc(NC(C)=O)cc2)c(OC)c1 (configuration not stated)
The INHIBITION of the first is lower: 20.71% for the first, 26.99% for the second.

Compared with `Cc1cscc1-c1nc(C2CCOC2)no1` (configuration not stated), `Cc1cc(OCC(=O)N2CCCC(c3noc(C)n3)C2)no1` (configuration not stated) is lower in INHIBITION: 10.22% for the first, 6.3% for the second.

Compared with `O=C(NCc1nnc2n1CCC2)c1ccc(Br)s1`, `CC(=O)N1CCn2c(nnc2C2CCCCN2Cc2ccccc2Cl)C1` (configuration not stated) is lower in INHIBITION: 22.39% for the first, -46.48% for the second.

Going from `CC1CN(Cc2noc(C3CC3)n2)CCN1Cc1noc(C2CC2)n1` (configuration not stated) to `COCCN1CCN(Cc2noc(C3CC3)n2)CC1C` (configuration not stated), the INHIBITION rises from 33.82% to 53.03%.

First: CCOCCN1CCN(Cc2nnc(C3CC3)o2)CC1C (configuration not stated)
Second: CCOCCN1CCN(Cc2nnc(C3CC3)o2)CC1CC (configuration not stated)
The INHIBITION of the first is lower: -19.75% for the first, -0.55% for the second.

Going from `CCOCCN1CCN(Cc2nnc(C3CC3)o2)CC1` to `CC(O)CN1CCN(Cc2nnc(C3CC3)o2)CC1` (configuration not stated), the INHIBITION falls from 51.7% to 7.54%.

Going from `COCCN1C(=O)[C@@H]2CC[C@H]1CN(Cc1nnc(C3CC3)o1)C2` to `CCC1CN(Cc2nnc(C3CC3)o2)CCN1CCOC` (configuration not stated), the INHIBITION rises from 29.18% to 66.64%.

Compared with `Cc1ccc(N2CCC3(CCN(Cc4csc(C)n4)CC3)CC2)nn1`, `Cc1csc(C2(NCc3csc(C4CC4)n3)CCCC2)n1` is lower in INHIBITION: 18.91% for the first, -9.69% for the second.

Compared with `Cn1cc(C(=O)NCc2ccc(OC3CCCCC3)nc2)ccc1=O`, `COCCOC1CCN(C(=O)NCc2coc3ccccc23)CC1` is higher in INHIBITION: 2.66% for the first, 40.88% for the second.

First: N#Cc1cccc(CN2CC3(CCCCN3c3cncnc3)CC2=O)c1 (configuration not stated)
Second: Cc1c(C(=O)N2CCC2(C)C)nnn1-c1cccc2cnccc12
The INHIBITION of the first is lower: -29.69% for the first, 9.78% for the second.

First: O=C(O)c1cc(-c2ccoc2)cc(S(=O)(=O)N2CCSCC2)c1
Second: CNC(=O)CC1CCN(C(=O)NCC2(c3ccccc3F)CC2)CC1
The INHIBITION of the first is higher: 7.09% for the first, -23.23% for the second.

Compared with `Cc1cccc(NC(=O)CNC(=O)c2ccccc2F)c1`, `Cc1cccc(NC(=O)CCC(=O)NCC(=O)c2ccccc2F)c1` is lower in INHIBITION: 53.99% for the first, 22.31% for the second.

First: O=C(CNC(=O)c1ccccc1F)NCc1ccccn1
Second: Cc1c(C(=O)O)nnn1-c1cccc2cccnc12
The INHIBITION of the first is higher: -20.05% for the first, -58.01% for the second.

Compared with `N#Cc1cc(CSCCN2CCOCC2)ccc1F`, `N#Cc1ncn(CCC(=O)Nc2ccc(Cl)cc2F)n1` is lower in INHIBITION: 39.71% for the first, 5.52% for the second.

First: Cc1c(C(=O)N2CC(O)C2)nnn1-c1cccc2cnccc12
Second: Cc1c(C(=O)N2CC(C)(C)C2(C)C)nnn1-c1cccc2cnccc12
The INHIBITION of the first is higher: 50.31% for the first, -107.15% for the second.

Going from `Cc1c(C(=O)N2CCC2(C)C)nnn1-c1cccc2cccnc12` to `Cc1c(C(=O)N2CC(=O)N(C)C2)nnn1-c1cccc2cccnc12`, the INHIBITION rises from 9.78% to 57.5%.

First: c1cc(C2CCCN2CC2CC2)n[nH]1 (configuration not stated)
Second: c1ccc(OC2COC3(CCN(CC4CC4)CC3)C2)nc1 (configuration not stated)
The INHIBITION of the first is higher: 13.02% for the first, -17.63% for the second.

Compared with `CC(c1ccccn1)N(C)Cc1ccc(-n2ccnc2)cc1` (configuration not stated), `C[C@@H](NCc1cccc(Cl)c1)c1onc(-c2ccc(F)cc2)c1C(=O)O` is higher in INHIBITION: 2.67% for the first, 37.54% for the second.

First: Cc1cc(C2CCCN(C(=O)COc3cc(C)on3)C2)n[nH]1 (configuration not stated)
Second: Cc1cnc(N2CC(C(=O)N3CCOCC3)C3(CCOCC3)C2)nc1 (configuration not stated)
The INHIBITION of the first is lower: 60.64% for the first, 65.04% for the second.

Compared with `CCC1(c2ccc(NS(=O)(=O)c3cccs3)cc2)CCC(=O)NC1=O` (configuration not stated), `CCCc1nc(CNC2(c3nccs3)CCCC2)cs1` is higher in INHIBITION: -13.33% for the first, 58.68% for the second.

First: CC(C)N1CCC(CC(=O)N(C)C(C)c2cncs2)CC1 (configuration not stated)
Second: O=C(C1CN(c2ncc(F)cn2)CC12CCOCC2)N1CCOCC1 (configuration not stated)
The INHIBITION of the first is higher: 17.73% for the first, -45.73% for the second.

Compared with `O=C(C1CN(c2ncc(F)cn2)CC12CCOCC2)N1CC=CC1` (configuration not stated), `c1csc(C2(NCc3csc(C4CC4)n3)CCCC2)n1` is higher in INHIBITION: -78.69% for the first, -56.92% for the second.

Compound `N#Cc1ncn(CCC(=O)Nc2cccc(Cl)c2)n1` has an INHIBITION of 7.13%.
